# Giardia FBPA inh-1 – qHTS Assay for Inhibitors of Fructose-1,6-bisphosphate Aldolase from Giardia Lamblia; Potency, µM (doses to about 59.6 µM), for inactives: at the highest dose activity, negative = inhibition, actives largely listed as inhibitors; hit rate 0.71% among 290,000; AID 2451, 2010; A8B2U2; purified Giardia FBPA; also: nearly all actives have a fitted effect of over 55% in size
# Target sequence (A8B2U2 whole entry, looked up): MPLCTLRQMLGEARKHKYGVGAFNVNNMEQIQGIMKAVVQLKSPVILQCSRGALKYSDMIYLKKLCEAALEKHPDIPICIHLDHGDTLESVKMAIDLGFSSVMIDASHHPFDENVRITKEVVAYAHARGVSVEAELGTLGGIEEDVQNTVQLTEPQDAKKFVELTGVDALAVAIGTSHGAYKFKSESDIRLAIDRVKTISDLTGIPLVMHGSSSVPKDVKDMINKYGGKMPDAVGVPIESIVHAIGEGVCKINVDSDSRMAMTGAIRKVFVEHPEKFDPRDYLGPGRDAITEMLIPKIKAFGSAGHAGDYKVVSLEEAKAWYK
#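 40 nM FBPA preincubated 10 min at RT with compound (up to 57.5 uM final), then substrate plus GAPDH/TPI/NAD/arsenate coupling and diaphorase/resazurin added. Fluorescence read after 20 min at RT, 525/598 nm.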
# LmPK inhibitor – qHTS Assay for Inhibitors of Leishmania Mexicana Pyruvate Kinase (LmPK); purified LmPK, Kinase-Glo ATP luminescence, 1 h; Potency, µM (highest dose often 57.5 µM), for the others: at the top dose activity change, negative = inhibition, most hits filed as inhibitors; hit rate 0.37% among 290,000
#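 Screened at intermediate enzyme activity to detect both inhibitors and activators: LmPK at 0.1 nM, with a 0.5 nM enzyme column as activation reference. PEP 0.5 mM, ADP 0.1 mM; ATP detected by luminescence after 1 h.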
# AMA1 RON2 block – qHTS for Inhibitors of AMA1-RON; Towards Development of Antimalarial Drug Lead: Primary Screen | AlphaScreen AMA1-biotinylated RON2 peptide binding | hit rate 0.2% among 360,000 | Plasmodium falciparum AMA1 (3D7) - RON2 peptide interaction | Potency, µM (top dose mostly 58.2 µM), inactives show top-dose activity change, negative = inhibition, actives largely listed as inhibitors | AID 720542, 2013;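 also: 0% = vehicle wells and -100% = peptide control; nearly all actives have a fitted effect of over 45% in size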
#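 AMA1 (3D7) with his tag at 25 nM final met compounds first, then biotinylated RON2 peptide at 25 nM; detection used donor plus acceptor beads, 10 µg/mL apiece, read by AlphaScreen after 30 min at room temperature.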
# AmpC inh no detg – qHTS Inhibitors of AmpC Beta-Lactamase (assay without detergent) | hit rate 0.52% among 330,000 | AmpC nitrocefin hydrolysis, absorbance 480 nm, 0.0001% Triton | Potency, µM (titrated, usually from 57.1 µM), for inactives: top-dose activity change, negative = inhibition, hits mostly inhibitors | P00811;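 also: plate controls were no compound for no effect and no enzyme for full effect; nearly all actives have a fitted effect of over 20% in size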
# Target sequence (P00811 whole entry, looked up): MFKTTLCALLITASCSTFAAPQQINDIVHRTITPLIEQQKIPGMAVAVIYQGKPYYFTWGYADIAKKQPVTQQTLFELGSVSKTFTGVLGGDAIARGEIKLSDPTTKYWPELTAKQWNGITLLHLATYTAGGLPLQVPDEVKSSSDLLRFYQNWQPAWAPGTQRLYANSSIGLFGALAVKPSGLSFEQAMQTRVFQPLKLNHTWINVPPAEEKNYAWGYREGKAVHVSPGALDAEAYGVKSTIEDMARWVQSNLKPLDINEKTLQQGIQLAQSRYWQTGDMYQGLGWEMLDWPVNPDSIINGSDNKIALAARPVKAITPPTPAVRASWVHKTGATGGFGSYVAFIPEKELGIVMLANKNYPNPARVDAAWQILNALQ
#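 20 mM phosphate pH 7.0 + 0.01% (detergent screen) or 0.0001% Triton X-100; 5.3 nM AmpC reagent; cpd preinc 15 min RT; nitrocefin (800 uM stock) to start; A480 q20 s × 4 min; Activity was normalised to no-enzyme and no-compound control wells.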
# AmpC inh detg – qHTS Inhibitors of AmpC Beta-Lactamase (assay with detergent) | P00811 | hit rate 0.041% among 370,000 | AID 485294, 2010 | AmpC hydrolysis of nitrocefin, absorbance 480 nm, 0.01% Triton | Potency, µM (doses to about 114 µM), for the others: at the top dose activity change, negative = inhibition, usual class: inhibitors;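 also: 0% = no-compound wells and -100% = no-enzyme wells; nearly all actives have a fitted effect of over 25% in size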
#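 AmpC (5.3 nM in the dispensed reagent) in 20 mM phosphate pH 7.0 with 0.01% (detergent screen) or 0.0001% Triton X-100 was preincubated with compounds for 15 min at room temperature. Nitrocefin was then added from an 800 uM solution, and hydrolysis was followed at 480 nm.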
# Giardia growth – qHTS Assay for Inhibitors of Fructose-1,6-bisphosphate Aldolase from Giardia Lamblia: Giardia lamblia growth inhibition; shares compounds with Giardia FBPA inh-1; Giardia lamblia trophozoite growth inhibition; Potency, µM (titrated, usually from 57.5 µM), for the others: at the top dose activity change, negative = inhibition, actives largely listed as inhibitors; hit rate 5% among 1,500;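 also: trophozoites exposed to compound for 48 h at 37 °C; nearly all actives have a fitted effect of over 70% in size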
# Mammalian tox – qHTS Assay for Inhibitors of Fructose-1,6-bisphosphate Aldolase from Giardia Lamblia: Mammalian cellular toxicity; hit rate 4% among 1,500; shares compounds with Giardia FBPA inh-1; mammalian cell viability counter-screen, qHTS; Potency, µM (titrated, usually from 57.5 µM), for inactives: top-dose viability change, negative = toxicity, most hits filed as inhibitors;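 also: Chinese hamster ovary cells used as mammalian cytotoxicity surrogate; viability measured as cellular ATP by luminescence; compound exposure lasted 48 h before reading; nearly all actives have a fitted effect of over 60% in size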
# Giardia FBPA inh-2 – qHTS Assay for Inhibitors of Fructose-1,6-bisphosphate Aldolase from Giardia Lamblia: Primary screen confirmation; shares compounds with Giardia FBPA inh-1; purified Giardia aldolase enzyme activity, qHTS; Potency, µM (top dose mostly 57.5 µM), for the others: at the highest dose activity change, negative = inhibition, hits mostly inhibitors; hit rate 5% among 1,500; AID 2787, 2010; also: nearly all actives have a fitted effect of over 45% in size
# Rabbit FBPA inh – qHTS Assay for Inhibitors of Fructose-1,6-bisphosphate Aldolase from Giardia Lamblia: Rabbit FBPA Selectivity | shares compounds with Giardia FBPA inh-1 | Rabbit muscle FBPA enzyme inhibition, selectivity counter-screen | Potency, µM (titrated, usually from 57.5 µM), for inactives: at the highest dose activity, negative = inhibition, hits mostly inhibitors | hit rate 4% among 1,500; also: nearly all actives have a fitted effect of over 60% in size
# GAPDH coupling – qHTS Assay for Inhibitors of Fructose-1,6-bisphosphate Aldolase from Giardia Lamblia: Coupling assay counterscreen confirmation | shares compounds with Giardia FBPA inh-1 | GAPDH coupling enzyme counterscreen, biochemical, qHTS | hit rate 6% among 1,500 | Potency, µM (top dose mostly 57.5 µM), inactives show at the highest dose activity change, negative = inhibition, hits mostly inhibitors; also: nearly all actives have a fitted effect of over 55% in size
# * marks the source's active call; other numbers are inactive results; ? = inconclusive; . = not tested or not shown; ! = not confirmed by another sample; [ ] = dose if it differs, or a comment. Shown are actives, neighbours in structure and some others; about 1.3% of the full set was active somewhere. Calls follow the shape of the dose curve; as a rule, active = well fitted curve in the direction sought with a large enough effect; inconclusive = small, poorly fitted or top-dose-only effect, or another doubt; inactive = no such curve, though single readings can be large; an effect the other way counts as inactive or inconclusive. Unless noted, % is scaled to controls: 0 for no effect and ±100 for the full control effect; potency is read from the fitted curve at half-maximal effect.
SMILES,Giardia FBPA inh-1,LmPK inhibitor,AMA1 RON2 block,AmpC inh no detg,AmpC inh detg,Giardia growth,Mammalian tox,Giardia FBPA inh-2,Rabbit FBPA inh,GAPDH coupling
N#CC1=C2SCN(c3ccc(F)cc3)CN2C(=O)CC1c1cccc(F)c1 (configuration not stated),7.1µM*,2%,54%,-28%,-4%,12%,5%,-28%,?,-26%
CN1C(=O)NC(=O)/C(=C/c2ccc([N+](=O)[O-])o2)C1=O,18µM*,-28%,?,-32%,-8%,?,-2%,?,?,?
CNc1cccccc1=S,10µM*,-5%,?,29%,0%,-13%,5%,?,?,32µM*
CCNC(=O)C1CCCN1C(=O)C(CCCN=C(N)N)NC(=O)C(CC(C)C)NC(=O)C(Cc1cn(Cc2ccccc2)cn1)NC(=O)C(Cc1ccc(O)cc1)NC(=O)C(CO)NC(=O)C(Cc1c[nH]c2ccccc12)NC(=O)C(Cc1cnc[nH]1)NC(=O)C1CCC(=O)N1 (configuration not stated),10µM*,-6%,38%,315%,?,16%[38.3 µM],2%,-4%,13%,0%
CCOC(=O)C1CCCN(C/C=C/c2ccccc2)C1 (configuration not stated),16µM*,-2%,-13%,6%,?,67%,14%,11%,10%,-1%
NN1C(=O)/C(=C2/Sc3ccccc3N2CCCS(=O)(=O)O)SC1=S,18µM*,-9%,-1%,-30%,-13%,14%[10.4 µM],15%,11%,8%,-9%
S=c1nc(-c2ccc(Cl)cc2)[nH][nH]1,4%,-2%,66%,-24%,-2%,.,.,.,.,.
COc1ccc(CNC2CCSc3ccccc32)cc1OC (configuration not stated),28µM*,-4%,-6%,-10%,2%,8%[10.4 µM],25%,1%,4%,3%
Cc1cc(C=C2C(=O)N(C)C(=S)N(C)C2=O)c(C)n1-c1cccnc1,3.2µM*,0%,17%,-19%,2%,-29%,7%,-12%,-7%,-29%
COc1ccc(N2CCN(C(=O)c3cc(S(=O)(=O)N4CCCCCC4)ccc3OC)CC2)cc1,.,.,?,158%,-4%,.,.,.,.,.
COc1ccc2c(c1)-c1c(sn(-c3ccc(OC)c(OC)c3)c1=S)C(C)(C)N2,-10%,-2%,?,2%,?,.,.,.,.,.
CCOc1ccccc1NC(=O)N1CCN(C)c2ncccc21,.,.,.,.,9%,.,.,.,.,.
COc1cc(C(=O)Nc2ccc(NC(=O)c3cccc(Cl)c3)nc2)cc(OC)c1OC,7%,5%,6%,67%,-2%,.,.,.,.,.
Cc1nc2ccccc2oc1=O,0%,.,.,.,.,.,.,.,.,.
CN1C(=O)NC(=O)/C(=C\c2ccc([N+](=O)[O-])o2)C1=O,18µM*,-26%,?,-23%,2%,?,-5%,?,?,?
CC(C)C[C@H](NC(=O)c1nc[nH]c1C(=O)NCCCCCNC(=O)OC(C)(C)C)C(=O)OC(C)(C)C,18µM*,8%,149%,182%,8%,-15%,0%,-1%,-22%,-20%
CCCCn1c(N)c(N(CC(C)C)C(=O)C2CCN(S(=O)(=O)c3ccc(OCC)cc3)CC2)c(=O)[nH]c1=O,.,.,6%,34%,-4%,.,.,.,.,.
CCOc1ccc(NC(=S)NC(=O)c2c(Br)cnn2C)c([N+](=O)[O-])c1,-5%,3%,4%,?,?,.,.,.,.,.
CC[n+]1c(C)sc2c3ccsc3ccc21,-8%,-10%,-27%,68%,?,.,.,.,.,.
CCn1nc(C)cc1-c1n[nH]c(=S)n1N,7.1µM*,2%,-3%,-16%,1%,17%,21%,7%,-3%,14%
COc1ccccc1CNC1CCCc2ccccc21 (configuration not stated),16µM*,-6%,-12%,-22%,?,?,0%,3%,4%,10%
CN(c1ccc(Cl)cc1)c1cc(=O)n(C)c2ccccc12,-3%,2%,5%,34%,?,.,.,.,.,.
CN1CCN(c2nc3c(c(=O)[nH]c(=O)n3C)n2CC(N)=O)CC1,-2%,0%,-5%,-1%,?,.,.,.,.,.
O=C1NC(=O)N(c2ccccc2)C(=O)/C1=C\c1ccc([N+](=O)[O-])s1,?,-3%,-18%,-34%,0%,.,.,.,.,.
CN(C)C(=O)[C@H]1C[C@H]1[C@@H](O)[C@H](CO)NC(=O)[C@H](COCc1ccccc1)NC(=O)OC(C)(C)C,-10%,5%,3%,47%,-2%,.,.,.,.,.
Cc1ccc(-n2ccnc(NCCc3ccc(S(N)(=O)=O)cc3)c2=O)cc1C,.,.,.,.,4%,.,.,.,.,.
CN(C)CCCCOc1ccccc1F,20µM*,1%,-15%,-3%[2.29 µM],0%,?,9%,4%,11%,-7%
CCC(C)N1C(=O)/C(=C/c2ccc3c(c2)CCN3CCCCl)C(=O)NC1=S (configuration not stated),11µM*,-22%,27%,-53%,-8%,6%[10.4 µM],-5%,?,-8%,6%
CCOc1ccc2nc(N3CCN(C(=O)CS(=O)(=O)c4ccc(F)cc4)CC3)sc2c1,.,.,.,.,-1%,.,.,.,.,.

# Screening data as filed in PubChem.
